# Measurements published in PubChem BioAssay (Tox21).
# Results filed as inconclusive are left out. Entries that show only a call come without a potency. Values without a mark were called inactive. Active and inactive are the calls of the source. Unless noted, the call rests on the fitted dose curve; in most records, active means well fitted curve in the direction sought with a large enough effect in the repeat runs; inconclusive means weak or mixed curves; inactive means no such curve, though single readings can be large; an effect the other way counts as inactive or inconclusive.
# Legend:
# [1] = target: Luciferin 4-monooxygenase (Photinus pyralis) (UniProt P08659); assay: qHTS assay to identify small molecule inhibitors of firefly luciferase (AID 1224835); further: nearly all actives have a fitted effect of over 25% in size; further: potency means the concentration at half of the fitted maximal effect; on activity change, negative = inhibition: series mostly up to about 120 µM
# In short: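 Biochemical qHTS: compounds run as interplate titrations against purified firefly enzyme, with D-luciferin and ATP each at its KM concentration. Light output recorded by CCD imaging.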
# [2] = qHTS assay to identify small molecule agonists of the constitutive androstane receptor (CAR) signaling pathway - cell viability counter screen (AID 1224836); further: nearly all actives have a fitted effect of over 45% in size; further: potency means the concentration at half of the fitted maximal effect; on viability change, negative = cytotoxic: series mostly up to about 92 µM
# In short: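 Double-stable HepG2 hepatoma cells (hCAR plus CYP2B6-2.2kb) are treated for 23 h at 37 C with test compounds in 15-point concentration series. PK11195 at 0.75 uM final is co-added. Cell viability is quantified by CellTiter-Fluor.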
# [3] = qHTS assay to identify small molecule antagonists of the constitutive androstane receptor (CAR) signaling pathway - cell viability counter screen (AID 1224837); further: nearly all actives have a fitted effect of over 45% in size; further: potency means the concentration at half of the fitted maximal effect; on activity change, negative = cytotoxicity: series mostly up to about 92 µM
# In short: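 In quantitative HTS format, compounds at 15 concentrations were applied to HepG2 cells double-transfected with hCAR and CYP2B6-2.2kb under 50 nM CITCO stimulation; live-cell protease activity was read after 23 hr via CellTiter-Fluor.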
# [4] = target: Nuclear receptor subfamily 1 group I member 3 (Homo sapiens) (UniProt Q14994); assay: qHTS assay to identify small molecule antagonists of the constitutive androstane receptor (CAR) signaling pathway (AID 1224838); further: nearly all actives have a fitted effect of over 40% in size; further: potency means the concentration at half of the fitted maximal effect
# In short: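 CITCO-stimulated (50 nM final) HepG2 cells stably transfected with hCAR and CYP2B6-2.2kb luciferase were exposed to compounds at 15 concentrations for 24 h at 37 C/5% CO2. A luciferase reagent was added and luminescence recorded after 30 min.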
# [5] = target: Nuclear receptor subfamily 1 group I member 3 (Homo sapiens) (UniProt Q14994); assay: qHTS assay to identify small molecule agonists of the constitutive androstane receptor (CAR) signaling pathway (AID 1224839); further: nearly all actives have a fitted effect of over 15% in size; further: potency means the concentration at half of the fitted maximal effect;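 on activation: HepG2 cells stably carrying human CAR and a CYP2B6 luciferase reporter; series mostly up to about 92 µM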
# In short: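 Readout: firefly luciferase luminescence via ONE-Glo. System: HepG2 double-stable for hCAR and CYP2B6-2.2kb. Conditions: 15-point compound titration, PK11195 at 0.75 uM final, 24 h incubation.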
# [6] = qHTS assay to identify small molecule antagonists of the estrogen related receptor signaling pathway with the pleiotropic PPARgamma coactivator (PGC) from Tox21 10K library - cell viability counter screen (AID 1224840; active means well fitted cell-killing curve with a large enough effect in the repeat runs, not every such curve was filed as active; further: nearly all actives have a fitted effect of over 40% in size)
# In short: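 Viability counter screen, PGC/ERR cells: 17.5 h compound exposure at 37 C, CellTiter-Fluor fluorescence endpoint.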
# [7] = target: Thyrotropin receptor (Homo sapiens) (UniProt P16473); assay: qHTS assay to identify small molecule agonists of the thyroid stimulating hormone receptor (TSHR) signaling pathway (AID 1224843; calls by dose curve; further: nearly all actives have a fitted effect of over 45% in size)
# In short: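 HEK293/TSHR, 800 cells/well; cpd 30 min RT; add cAMP-d2 + anti-cAMP-cryptate, 1 h RT; fluorescence read on plate reader. 15-pt titration, n=3.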
# [8] = qHTS assay to identify small molecule antagonists of the estrogen related receptor signaling pathway with the pleiotropic PPARgamma coactivator (PGC) from Tox21 10K library (AID 1224841; call rule not given here; further: actives are mostly falling curves and most rising ones were filed inactive; nearly all actives have a fitted effect of over 50% in size; further: potency means the concentration at half of the fitted maximal effect; on activity, negative = inhibition: series mostly up to about 92 µM)
# In short: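 In the PGC/ERR line, DMSO solutions of test chemicals are pin-delivered to 2,000 cells/well six hours after dispensing. Following eighteen hours' incubation, One-Glo reagent is added and luminescence recorded.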
# [9] = qHTS assay to identify small molecule agonists of the estrogen related receptor signaling pathway with the pleiotropic PPARgamma coactivator (PGC) from Tox21 10K library (AID 1224842); further: nearly all actives have a fitted effect of over 15% in size
# In short: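 PGC/ERR reporter cell line, 2,000 cells per well, incubated 6 h at 37 C before 23 nL compound in DMSO was added. After 18 h at 37 C, One-Glo luminescence read following 30 min at room temperature.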
# [10] = qHTS assay to identify small molecule agonists of the hypoxia (HIF-1) signaling pathway - cell viability counter screen (AID 1224844; calls by dose curve; further: nearly all actives have a fitted effect of over 50% in size)
# In short: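 Same wells as the HIF-1 reporter screen; ME-180 cells carrying HRE-bla, 17 hr treatment at 37C; CellTiter-Glo luminescence read after 30 min at room temperature.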
# Chain of Thyrotropin receptor (Homo sapiens) (P16473 whole entry, looked up): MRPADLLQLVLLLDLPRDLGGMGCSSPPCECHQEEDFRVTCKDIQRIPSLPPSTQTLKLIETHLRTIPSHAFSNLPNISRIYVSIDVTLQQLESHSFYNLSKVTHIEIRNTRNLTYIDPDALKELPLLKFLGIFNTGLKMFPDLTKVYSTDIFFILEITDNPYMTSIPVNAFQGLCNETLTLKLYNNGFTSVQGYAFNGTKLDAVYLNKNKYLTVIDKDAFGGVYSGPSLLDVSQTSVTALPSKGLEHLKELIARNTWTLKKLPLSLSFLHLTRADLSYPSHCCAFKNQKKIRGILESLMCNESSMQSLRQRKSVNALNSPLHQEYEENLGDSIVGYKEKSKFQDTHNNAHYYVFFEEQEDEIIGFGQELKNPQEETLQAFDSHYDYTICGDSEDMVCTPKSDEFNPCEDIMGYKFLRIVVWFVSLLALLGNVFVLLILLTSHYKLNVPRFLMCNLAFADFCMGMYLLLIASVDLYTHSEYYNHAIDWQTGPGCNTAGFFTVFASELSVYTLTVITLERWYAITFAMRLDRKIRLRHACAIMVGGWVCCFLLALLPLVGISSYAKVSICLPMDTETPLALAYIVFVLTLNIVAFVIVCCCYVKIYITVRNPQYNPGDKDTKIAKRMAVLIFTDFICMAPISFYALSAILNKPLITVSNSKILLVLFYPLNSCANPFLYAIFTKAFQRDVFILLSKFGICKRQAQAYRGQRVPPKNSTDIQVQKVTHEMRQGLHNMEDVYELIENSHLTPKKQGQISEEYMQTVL
# Chain of Nuclear receptor subfamily 1 group I member 3 (Homo sapiens) (Q14994 whole entry, looked up): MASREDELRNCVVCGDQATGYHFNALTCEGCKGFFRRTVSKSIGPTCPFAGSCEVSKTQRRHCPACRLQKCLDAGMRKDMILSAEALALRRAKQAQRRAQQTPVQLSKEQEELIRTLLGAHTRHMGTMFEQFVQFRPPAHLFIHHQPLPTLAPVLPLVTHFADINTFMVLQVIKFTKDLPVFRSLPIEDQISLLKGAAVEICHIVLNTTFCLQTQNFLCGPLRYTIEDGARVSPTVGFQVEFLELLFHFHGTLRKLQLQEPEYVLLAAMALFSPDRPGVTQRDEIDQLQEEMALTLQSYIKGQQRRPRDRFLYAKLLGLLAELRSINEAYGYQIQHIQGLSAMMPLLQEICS
# Chain of Luciferin 4-monooxygenase (Photinus pyralis) (P08659 whole entry, looked up): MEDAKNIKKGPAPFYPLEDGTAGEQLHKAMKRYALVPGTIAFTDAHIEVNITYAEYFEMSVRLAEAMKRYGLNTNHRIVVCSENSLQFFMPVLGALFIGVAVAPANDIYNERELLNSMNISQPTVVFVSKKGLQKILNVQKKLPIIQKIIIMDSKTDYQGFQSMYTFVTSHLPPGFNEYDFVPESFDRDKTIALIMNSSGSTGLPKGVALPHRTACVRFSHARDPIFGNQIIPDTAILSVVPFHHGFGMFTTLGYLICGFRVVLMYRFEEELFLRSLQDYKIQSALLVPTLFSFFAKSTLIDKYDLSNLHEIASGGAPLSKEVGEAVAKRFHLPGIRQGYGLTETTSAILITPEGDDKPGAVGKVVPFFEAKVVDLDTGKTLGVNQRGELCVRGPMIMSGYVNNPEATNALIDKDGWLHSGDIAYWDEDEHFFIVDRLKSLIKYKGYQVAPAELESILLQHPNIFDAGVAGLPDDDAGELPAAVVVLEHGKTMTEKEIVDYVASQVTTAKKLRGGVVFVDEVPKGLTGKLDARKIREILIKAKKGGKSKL
smiles,measurement,setting,value
CC(=O)/C=C/C1C(C)=CCCC1(C)C (stereo not drawn),Potency,[1],inactive
same,Potency,[2],inactive
same,Potency,[3],inactive
CCCCCCCCCCCCCCCC(=O)OC/C=C(C)/C=C/C=C(C)/C=C/C1=C(C)CCCC1(C)C,Potency,[1],inactive
same,Potency,[2],inactive
same,Potency,[3],inactive
same,Potency,[4],inactive
same,Potency,[5],inactive
same,Potency,[6],inactive
same,Potency,[7],inactive
CC(=O)OC/C=C/c1ccccc1,Potency,[1],inactive
same,Potency,[2],inactive
same,Potency,[3],inactive
same,Potency,[4],inactive
same,Potency,[5],inactive
same,Potency,[6],inactive
same,Potency,[8],inactive
same,Potency,[9],inactive
same,Potency,[7],inactive
same,Potency,[10],inactive
O=S1(=O)c2cccc3cccc(c23)N1CCCN1CCN(c2ccc(F)cc2)CC1,Potency,[1],inactive
same,Potency,[2],inactive
same,Potency,[3],inactive
same,Potency,[4],inactive
same,Potency,[5],26.6 µM (active)
same,Potency,[6],inactive
same,Potency,[8],inactive
same,Potency,[7],inactive
same,Potency,[10],inactive
CCOc1cc(OCC)c(C(=O)CCC(=O)O)cc1OCC,Potency,[1],inactive
same,Potency,[2],inactive
same,Potency,[3],inactive
same,Potency,[4],inactive
same,Potency,[5],inactive
same,Potency,[6],inactive
O=C(O)C(c1ccc(Cl)cc1)c1ccc(Cl)cc1,Potency,[1],inactive
same,Potency,[2],inactive
same,Potency,[3],inactive
same,Potency,[4],inactive
same,Potency,[5],inactive
same,Potency,[6],inactive
same,Potency,[8],inactive
same,Potency,[9],inactive
same,Potency,[7],inactive
same,Potency,[10],inactive
NC(N)=N/N=C/c1c(Cl)cccc1Cl,Potency,[1],inactive
same,Potency,[2],23.7 µM (active)
same,Potency,[3],23.7 µM (active)
same,Potency,[4],inactive
same,Potency,[5],inactive
same,Potency,[6],inactive
same,Potency,[8],inactive
same,Potency,[10],inactive
C#CCOC(=O)[C@@H](C)Oc1ccc(Oc2ncc(Cl)cc2F)cc1,Potency,[1],inactive
same,Potency,[2],inactive
same,Potency,[3],inactive
same,Potency,[4],inactive
same,Potency,[5],inactive
same,Potency,[6],inactive
same,Potency,[8],inactive
same,Potency,[10],inactive
O=C1[C@H](CC[C@H](O)c2ccc(F)cc2)[C@@H](c2ccc(O)cc2)N1c1ccc(F)cc1,Potency,[1],inactive
same,Potency,[2],inactive
same,Potency,[3],inactive
same,Potency,[4],inactive
same,Potency,[5],inactive
same,Potency,[6],inactive
same,Potency,[8],26.6 µM (active)
same,Potency,[7],inactive
CC(C)CC=O,Potency,[1],inactive
same,Potency,[2],inactive
same,Potency,[3],inactive
same,Potency,[4],inactive
same,Potency,[5],inactive
same,Potency,[6],inactive
same,Potency,[7],inactive
Cc1ccc(C(=O)C(C)CN2CCCCC2)cc1 (stereo not drawn),Potency,[1],inactive
same,Potency,[2],inactive
same,Potency,[3],inactive
same,Potency,[4],inactive
same,Potency,[5],inactive
same,Potency,[6],inactive
same,Potency,[8],inactive
same,Potency,[9],inactive
same,Potency,[7],inactive
same,Potency,[10],inactive
O=C(C(=O)c1ccc(Br)cc1)c1ccc(Br)cc1,"activity change, negative = inhibition",[1],1.95% [at 23.6 µM]
same,"viability change, negative = cytotoxic",[2],3.05% [at 19 µM]
same,"activity change, negative = cytotoxicity",[3],-2.27% [at 19 µM]
same,"activity, negative = inhibition",[4],0.195% [at 19 µM]
same,activation,[5],2.8% [at 19 µM]
same,"viability change, negative = cytotoxic",[6],3.02% [at 19 µM]
same,activation,[9],2.38% [at 19 µM]
same,activation,[7],3.26% [at 19 µM]
same,"activity change, negative = cytotoxicity",[10],-11.6% [at 15.8 µM]
Cc1ccc(C)o1,Potency,[1],inactive
same,Potency,[2],inactive
same,Potency,[3],inactive
same,Potency,[4],inactive
same,Potency,[5],inactive
same,Potency,[6],inactive
same,Potency,[8],inactive
same,Potency,[9],inactive
same,Potency,[7],inactive
same,Potency,[10],inactive
Oc1ccc(Cc2ccccc2)cc1,Potency,[1],65.7 µM (active)
same,Potency,[2],inactive
same,Potency,[3],inactive
same,Potency,[4],inactive
same,Potency,[5],56.6 µM (active)
same,Potency,[6],inactive
same,Potency,[8],inactive
same,Potency,[7],inactive
same,Potency,[10],inactive
CCCCC(CC)(CO)CO,Potency,[1],inactive
same,Potency,[2],inactive
same,Potency,[3],inactive
same,Potency,[4],inactive
same,Potency,[5],inactive
same,Potency,[6],inactive
same,Potency,[7],inactive
Nc1nc(N)c2nc(CNc3ccc(C(=O)N[C@@H](CCC(=O)O)C(=O)O)cc3)cnc2n1,Potency,[1],inactive
same,Potency,[2],inactive
same,Potency,[3],inactive
same,Potency,[4],0.0404 µM (active)
same,Potency,[5],inactive
same,Potency,[6],inactive
same,Potency,[8],0.114 µM (active)
same,Potency,[9],inactive
same,Potency,[7],inactive
same,Potency,[10],inactive
c1ccc(-c2nc[nH]c2-c2ccccc2)cc1,Potency,[1],inactive
same,Potency,[2],inactive
same,Potency,[3],inactive
same,Potency,[4],inactive
same,Potency,[5],inactive
same,Potency,[6],inactive
same,Potency,[7],inactive
Cn1c(N)nc2nc[nH]c2c1=O,Potency,[1],inactive
same,Potency,[2],inactive
same,Potency,[3],inactive
same,Potency,[4],48 µM (active)
same,Potency,[5],inactive
same,Potency,[6],inactive
same,Potency,[7],inactive
O=C(O)c1cccc(N(Cc2cccnc2)c2ccc(OC(F)F)c(OC(F)F)c2)c1,Potency,[1],inactive
same,Potency,[2],inactive
same,Potency,[3],inactive
same,Potency,[4],inactive
same,Potency,[5],inactive
same,Potency,[6],inactive
same,Potency,[8],inactive
same,Potency,[9],inactive
same,Potency,[10],inactive
CCN(CC)CCc1nc(-c2ccccc2)no1,Potency,[1],inactive
same,Potency,[2],inactive
same,Potency,[3],inactive
same,Potency,[4],inactive
same,Potency,[5],9.44 µM (active)
same,Potency,[6],inactive
same,Potency,[9],inactive
same,Potency,[7],inactive
same,Potency,[10],inactive
CCC(=O)OC(C)(C)C1CC=C(C)CC1 (stereo not drawn),Potency,[1],inactive
same,Potency,[2],inactive
same,Potency,[3],inactive
same,Potency,[4],inactive
same,Potency,[5],inactive
same,Potency,[6],inactive
same,Potency,[8],inactive
same,Potency,[9],inactive
same,Potency,[7],inactive
Oc1ccc(O)c2c(O)cccc12,Potency,[1],inactive
same,Potency,[2],inactive
same,Potency,[3],inactive
same,Potency,[4],inactive
same,Potency,[5],inactive
same,Potency,[6],inactive
same,Potency,[8],inactive
same,Potency,[7],inactive
same,Potency,[10],inactive
C=CCCCCCC,Potency,[1],inactive
same,Potency,[2],inactive
same,Potency,[3],inactive
same,Potency,[4],inactive
same,Potency,[5],inactive
same,Potency,[6],inactive
same,Potency,[8],inactive
same,Potency,[9],inactive
same,Potency,[7],inactive
same,Potency,[10],inactive
Cc1occc1S,Potency,[1],inactive
same,Potency,[2],inactive
same,Potency,[3],inactive
same,Potency,[4],inactive
same,Potency,[5],inactive
same,Potency,[6],inactive
same,Potency,[8],inactive
same,Potency,[7],inactive
same,Potency,[10],inactive
CCN(CC)CCOC(=O)C1(c2ccccc2)CCCC1,Potency,[1],inactive
same,Potency,[2],inactive
same,Potency,[3],inactive
same,Potency,[4],inactive
same,Potency,[5],inactive
same,Potency,[6],inactive
same,Potency,[8],inactive
same,Potency,[9],inactive
same,Potency,[7],inactive
same,Potency,[10],inactive
C=CC(=O)OCCOC(=O)CCC(=O)O,Potency,[1],inactive
same,Potency,[2],inactive
same,Potency,[3],inactive
same,Potency,[4],inactive
same,Potency,[5],inactive
same,Potency,[6],inactive
same,Potency,[8],inactive
same,Potency,[7],inactive
